Results filed as inconclusive are left out. Calls of active or inactive are those of the source. Unless noted, calls follow the shape of the dose curve; as a rule, active = well fitted curve in the direction sought with a large enough effect in the repeat runs; inconclusive = weak or mixed curves; inactive = no such curve, though single readings can be large; an effect the other way counts as inactive or inconclusive.
Tests used:
[1] = qHTS assay for small molecules that induce genotoxicity in human embryonic kidney cells expressing luciferase-tagged ATAD5 (AID 651632); also: nearly all actives have a fitted effect of over 15% in size
How it was run: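 Concentration-response screen for ATAD5 upregulation in HEK293T luciferase reporter cells; 16 hr treatment at 37C, then luminescence after 30 min with Amplite at room temperature.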

[2] = qHTS assay for small molecules that induce genotoxicity in human embryonic kidney cells expressing luciferase-tagged ATAD5 - cell viability (AID 651634; calls by dose curve; also: nearly all actives have a fitted effect of over 25% in size)
How it was run: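 15.5 hr compound or vehicle exposure of HEK293T cells expressing luciferase-tagged ATAD5 at 37C; live-cell protease activity is read by fluorescence after 30 min of CellTiter-Fluor.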

[3] = qHTS assay for small molecule disruptors of the mitochondrial membrane potential - cell viability (AID 720634; calls by dose curve;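 also: human HepG2 liver cancer cells; series mostly up to about 83 µM; nearly all actives have a fitted effect of over 20% in size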)
How it was run: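 In this qHTS format, HepG2 cells plated overnight were pinned with compound, incubated 1 hr, and assayed for ATP luminescence with CellTiter-Glo after m-MPI dye addition.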

[4] = qHTS assay to test for compound auto fluorescence at 590 nm (red) in HepG2 cells (AID 720674)
How it was run: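 Seeding: 2,000 HepG2 cells/well, MEM/10% FBS, overnight 37 C. Dosing: compound vs DMSO. Incubation: 1 hr, 37 C, 5% CO2. Read: fluorescence 540 ex/590 em, Rose Bengal sodium as red reference.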

[5] = qHTS assay to test for compound auto fluorescence at 535 nm (green) in HepG2 cells (AID 720675)
[6] = qHTS assay to test for compound auto fluorescence at 590 nm (red) in HEK293 cells (AID 720679)
How it was run: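 Autofluorescence equivalency to Rose Bengal sodium, 540/590nm, in HEK293 cells exposed overnight to 23 nL compound per well.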

[7] = qHTS assay to test for compound auto fluorescence at 535 nm (green) in HEK293 cells (AID 720680)
[8] = qHTS assay to test for compound auto fluorescence at 460 nm (blue) in HEK293 cell free culture (AID 720681)
How it was run: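 Compounds were added to cell-free DMEM with 10% FBS and fluorescence read directly. The blue channel used 405 nm excitation and 460 nm emission, with triamterene as the reference fluorophore.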

[9] = qHTS assay to test for compound auto fluorescence at 535 nm (green) in HEK293 cell free culture (AID 720682)
How it was run: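 Measurement is a direct plate read of green fluorescence (485 nm in, 535 nm out) after compound addition to serum-supplemented DMEM lacking cells, with fluorescein used to express intensities.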

[10] = qHTS assay to test for compound auto fluorescence at 590 nm (red) in HEK293 cell free culture (AID 720683)
How it was run: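 Cell-free wells of DMEM with 10% FBS received compound, and intrinsic fluorescence was read at excitation/emission 540/590 nm. Values expressed as equivalence to Rose Bengal sodium.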

[11] = qHTS assay to test for compound auto fluorescence at 460 nm (blue) in HepG2 cell free culture (AID 720685)
How it was run: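 Cell-free plates of MEM plus 10% FBS received 23 nL compound or DMSO vehicle; blue-channel (405/460 nm) intensity scored against triamterene as reference fluorophore.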

[12] = qHTS assay to test for compound auto fluorescence at 535 nm (green) in HepG2 cell free culture (AID 720686)
[13] = qHTS assay to test for compound auto fluorescence at 460 nm (blue) in HepG2 cells (AID 720687)
How it was run: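 HepG2 cells in MEM with 10% FBS, attached overnight at 37 C, were exposed to compound or DMSO for 1 hr at 37 C, 5% CO2. Blue fluorescence was read at 405/460 nm, with triamterene as reference fluorophore.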

[14] = molecular target: Glucocorticoid receptor (Homo sapiens) (UniProt P04150); assay: qHTS assay to identify small molecule agonists of the glucocorticoid receptor (GR) signaling pathway (AID 720691; active = well fitted activation curve with a large enough effect in the signal ratio in the repeat runs, not every such curve was filed as active; the % refers to the signal ratio)
Glucocorticoid receptor (Homo sapiens), sequence (P04150 whole entry, looked up): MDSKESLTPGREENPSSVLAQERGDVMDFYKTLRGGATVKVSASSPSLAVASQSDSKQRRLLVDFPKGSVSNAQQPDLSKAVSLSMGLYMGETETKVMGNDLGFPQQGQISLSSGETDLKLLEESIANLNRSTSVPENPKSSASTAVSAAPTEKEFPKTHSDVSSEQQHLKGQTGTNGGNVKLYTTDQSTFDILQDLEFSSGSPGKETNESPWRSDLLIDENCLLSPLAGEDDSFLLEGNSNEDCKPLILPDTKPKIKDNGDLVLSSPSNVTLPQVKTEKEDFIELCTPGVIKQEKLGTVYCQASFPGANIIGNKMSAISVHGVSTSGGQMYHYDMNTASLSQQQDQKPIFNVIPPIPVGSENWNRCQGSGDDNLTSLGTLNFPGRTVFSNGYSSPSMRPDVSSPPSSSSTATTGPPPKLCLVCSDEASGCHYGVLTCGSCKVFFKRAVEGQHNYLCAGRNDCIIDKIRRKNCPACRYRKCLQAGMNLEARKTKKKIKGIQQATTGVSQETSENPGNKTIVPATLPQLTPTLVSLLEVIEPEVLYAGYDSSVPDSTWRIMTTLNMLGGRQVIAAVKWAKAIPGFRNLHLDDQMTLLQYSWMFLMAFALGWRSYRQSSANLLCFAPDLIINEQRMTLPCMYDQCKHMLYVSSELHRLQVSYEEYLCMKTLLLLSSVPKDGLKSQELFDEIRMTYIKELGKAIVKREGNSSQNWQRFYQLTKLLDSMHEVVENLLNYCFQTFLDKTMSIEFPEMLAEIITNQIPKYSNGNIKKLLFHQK
How it was run: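 Measures GR pathway activation through a GRE-beta-lactamase reporter stably integrated in HeLa cells, with 18 h compound treatment at 37 C and fluorescence detection using a FRET substrate.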

[15] = molecular target: Glucocorticoid receptor (Homo sapiens) (UniProt P04150); assay: qHTS assay to identify small molecule antagonists of the glucocorticoid receptor (GR) signaling pathway (AID 720692; active = well fitted inhibition curve with a large enough effect in the signal ratio in the repeat runs, not every such curve was filed as active; the % refers to the signal ratio)
How it was run: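 Tox21 10K library screened in concentration-response for blockade of dexamethasone (5 nM final)-induced GRE-bla reporter activity in HeLa cells; 18 h treatment, fluorescence read.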

[16] = qHTS assay for small molecule agonists of the p53 signaling pathway - cell viability (AID 651633; calls by dose curve;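 also: p53RE-bla HCT reporter cells with a stable beta-lactamase p53 reporter; series mostly up to about 83 µM; nearly all actives have a fitted effect of over 30% in size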)
How it was run: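 p53RE-bla cells were treated with compound for 16 hours at 37 C. Cytotoxicity was then measured as CellTiter-Glo luminescence after 30 min at room temperature.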

[17] = qHTS assay to test for compound auto fluorescence at 590 nm (red) in HepG2 cell free culture (AID 720684)
How it was run: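 Rose Bengal sodium served as the reference for red signal. Test compounds were dispensed into serum-containing MEM (10% FBS) without cells, and plates were read at 540/590 nm.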

[18] = qHTS assay to test for compound auto fluorescence at 460 nm (blue) in HEK293 cells (AID 720678)
How it was run: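 Auto fluorescence in the blue band was quantified as triamterene equivalency. HEK293 cells were seeded at 2,000/well, dosed after a 4-5 hr attachment, and kept overnight at 37C before the 405/460 nm reading.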

[19] = qHTS assay for small molecule disruptors of the mitochondrial membrane potential (AID 720635)
How it was run: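 HepG2 cells exposed to compound 1 hr at 37C, then Mito-MPS dye 30 min. Ratio read of aggregate (540/590 nm) versus monomer (490/535 nm) fluorescence.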
% is scaled to controls: 0 for no effect and ±100 for the full control effect.

CCC(=O)c1ccc(Cl)cc1
inactive: outcome [1] | Potency [2] | Potency [3] | outcome [4] | outcome [5] | outcome [6] | outcome [7] | outcome [8] | outcome [9] | outcome [10] | outcome [11] | outcome [12] | outcome [13] | Potency [14] | Potency [15]

CCC1(c2cccc(O)c2)CCCCN(C)C1 (stereo not drawn)
inactive: Potency [16] | Potency [2] | Potency [3] | fluorescence, relative to Rose Bengal [4] 0.128% [at 18.6 µM] | fluorescence, % of fluorescein control [5] 0.0413% [at 18.6 µM] | fluorescence, % of fluorescent control [6] 0.162% [at 18.6 µM] | fluorescence, % of fluorescein [7] -0.0115% [at 18.6 µM] | fluorescence, % of fluorescent control [8] 0.0294% [at 18.6 µM] | activity change [9] 0.0131% [at 18.6 µM] | fluorescence, % of fluorescent control [10] 0.0544% [at 18.6 µM] | fluorescence, % of Rose Bengal [17] 0.0113% [at 18.6 µM] | fluorescence, % of fluorescent control [11] 0.002% [at 18.6 µM] | fluorescence, % of fluorescein control [12] -0.0769% [at 18.6 µM] | fluorescence, % of fluorescent control [13] -0.0146% [at 18.6 µM] | Potency [14] | Potency [15]

O=[N+]([O-])c1cccc(CCl)c1
inactive: Potency [16] | Potency [2] | Potency [3] | outcome [4] | outcome [5] | outcome [18] | outcome [6] | outcome [7] | outcome [8] | outcome [9] | outcome [10] | outcome [17] | outcome [12] | outcome [13] | Potency [14] | Potency [15]

CCOP(=S)(OCC)SCCl
inactive: Potency [16] | Potency [2] | Potency [3] | Potency [19] | outcome [4] | outcome [5] | outcome [18] | outcome [6] | outcome [7] | outcome [8] | outcome [9] | outcome [10] | outcome [17] | outcome [11] | outcome [12] | outcome [13] | Potency [14] | Potency [15]

CON(C)C(=O)Nc1ccc(Br)cc1
inactive: Potency [16] | Potency [2] | Potency [3] | outcome [5] | outcome [18] | outcome [6] | outcome [7] | outcome [8] | outcome [10] | outcome [17] | outcome [11] | outcome [12] | outcome [13] | Potency [14]

ClCCCCCCCl
inactive: outcome [1] | Potency [2] | Potency [3] | outcome [4] | outcome [5] | outcome [18] | outcome [6] | outcome [7] | outcome [10] | outcome [17] | outcome [11] | outcome [12] | outcome [13] | Potency [14] | Potency [15]

CC1=C2[C@H]3OC(=O)[C@@H](C)[C@@H]3CC[C@@]2(C)C=CC1=O
inactive: outcome [1] | Potency [16] | Potency [3] | Potency [19] | outcome [4] | outcome [5] | outcome [18] | outcome [6] | outcome [7] | outcome [8] | outcome [9] | outcome [11] | outcome [12] | outcome [13] | Potency [14] | Potency [15]

C#CC(C)(C)O
inactive: Potency [16] | Potency [3] | outcome [5] | outcome [18] | outcome [6] | outcome [9] | outcome [10] | outcome [11] | outcome [12] | outcome [13]

CON(C)C(=O)Nc1ccc(Br)c(Cl)c1
inactive: outcome [1] | Potency [16] | outcome [4] | outcome [5] | outcome [18] | outcome [6] | outcome [7] | outcome [10] | outcome [11] | outcome [12] | outcome [13] | Potency [14]

O=C(O)C(Cl)Br (stereo not drawn)
inactive: Potency [16] | Potency [2] | Potency [3] | outcome [4] | outcome [5] | outcome [6] | outcome [7] | outcome [9] | outcome [10] | outcome [11] | outcome [12] | outcome [13] | Potency [14]

CCCC(C)C1(CC)C(=O)N=C(S)NC1=O (stereo not drawn)
inactive: Potency [16] | Potency [3] | Potency [19] | outcome [4] | outcome [5] | outcome [18] | outcome [6] | outcome [7] | outcome [8] | outcome [9] | outcome [11] | outcome [12] | outcome [13] | Potency [14] | Potency [15]

C[C@]12C=CC(=O)C=C1CC[C@@H]1[C@@H]2CC[C@@]2(C)[C@H]1CC[C@]2(C)O
inactive: Potency [16] | Potency [2] | Potency [3] | Potency [19] | outcome [4] | outcome [5] | outcome [18] | outcome [6] | outcome [8] | outcome [9] | outcome [10] | outcome [17] | outcome [11] | outcome [12] | outcome [13]

CC(Cc1ccccc1)NCCn1cnc2c1c(=O)n(C)c(=O)n2C (stereo not drawn)
inactive: outcome [1] | Potency [16] | Potency [3] | Potency [19] | outcome [4] | outcome [5] | outcome [6] | outcome [7] | outcome [8] | outcome [9] | outcome [10] | outcome [17] | outcome [11] | outcome [12] | outcome [13] | Potency [14] | Potency [15]

C(COCC1CO1)OCC1CO1 (stereo not drawn)
inactive: outcome [1] | Potency [16] | Potency [3] | outcome [4] | outcome [5] | outcome [18] | outcome [6] | outcome [7] | outcome [8] | outcome [9] | outcome [10] | outcome [17] | outcome [12] | outcome [13] | Potency [14] | Potency [15]

CCOC(=O)c1ncn2c1CN(C)C(=O)c1c(I)cccc1-2
inactive: outcome [1] | Potency [16] | Potency [3] | outcome [4] | outcome [5] | outcome [18] | outcome [6] | outcome [7] | outcome [9] | outcome [10] | outcome [17] | outcome [11] | outcome [12] | outcome [13] | Potency [14]

CCN(CC)C1CCCCC1
inactive: outcome [1] | Potency [16] | Potency [3] | outcome [4] | outcome [5] | outcome [18] | outcome [6] | outcome [7] | outcome [8] | outcome [10] | outcome [17] | outcome [12] | outcome [13] | Potency [14] | Potency [15]

— PubChem BioAssay (Tox21)
